Screening results deposited in PubChem by National Center for Advancing Translational Sciences (NCATS).
HttQ103 aggreg: mutant huntingtin aggregation inhibition; PC12 HttQ103-GFP aggregates, Acumen cytometry, 40 h; Potency, µM (top dose mostly 46.1 µM), most hits filed as inhibitors; hit rate 1.1% among 220,000; AID 1688; further: nearly all actives have a fitted effect of over 60% in size
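PC12/HTTQ103-GFP, ecdysone-inducible; teb 100 nM; cpd qHTS titration; GFP aggregates read on laser cytometer, Ex 488/Em 500-530 nm.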
IMPase inh: cell-permeable inhibitors of inositol monophosphatase (IMPase) | inhibition (IP1 accumulation), % at 46.1 µM | AID 901 | CHO-M1 cells, IP1 accumulation, HTRF TR-FRET ratio | P97697 | 120,000 tested, under 10 active; active means well fitted curve in the direction sought with a large enough effect in the signal ratio, not every such curve was filed as active; inconclusive means small, poorly fitted or top-dose-only effect, or a change in a side signal; inactive means no such curve, though single readings can be large or run the other way; the % refers to the signal ratio;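 further: cells stimulated with carbachol in lithium chloride buffer; higher means more IMPase inhibition seen as more IP1 and lower FRET ratio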
Target sequence (P97697 whole entry, looked up): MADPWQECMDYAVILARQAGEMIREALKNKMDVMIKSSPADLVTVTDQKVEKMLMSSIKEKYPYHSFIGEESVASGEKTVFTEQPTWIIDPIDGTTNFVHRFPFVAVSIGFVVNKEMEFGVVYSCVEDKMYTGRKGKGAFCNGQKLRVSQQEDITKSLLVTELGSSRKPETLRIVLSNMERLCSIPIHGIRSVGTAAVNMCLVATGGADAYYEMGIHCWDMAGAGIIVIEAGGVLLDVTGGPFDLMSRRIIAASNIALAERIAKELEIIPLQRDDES
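CHO-M1, 2000 cells/well, cultured 16–30 h; cpd up to 46 uM; carbachol (50 uM solution, stimulation buffer w/ 50 mM LiCl, pH 7.4), 30 min 37C; IP-One TR-FRET, 10 min RT; Ex 320/Em 665, 620; Hill-fit AC50.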
HTT ATP protect: cytoprotection in Huntington HTT-Q103 PC12 cell model | PC12 HTT-Q103 induced, cytoprotection, ATP luminescence, 40 h | Potency, µM (top dose mostly 56.4 µM), hits mostly activators | hit rate 0.14% among 230,000 | AID 1471; further: nearly all actives have a fitted effect of over 45% in size
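Compounds were screened for protection of PC12 cells against cell death after tebufenozide induction (100 nM final) of mutant Huntingtin exon 1 (Q103) fused to GFP.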
NPSR antagonist: antagonists of human neuropeptide S receptor cAMP signaling; Q6W5P4; hit rate 1% among 220,000; AID 1461; CHO-NPSR cells, cAMP TR-FRET, antagonist mode; Potency, µM (top dose mostly 38.3 µM), most hits filed as inhibitors; further: nearly all actives have a fitted effect of over 50% in size
IMPase Li cell: membrane-permeable IMPase blocker, potentiated with lithium | CHO-M1 cells, IP1 TR-FRET (IP-One), carbachol + lithium | hit rate 0.35% among 210,000 | Potency, µM (top dose mostly 59.4 µM), actives largely listed as inhibitors | AID 1457;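 further: IP1 builds up when IMPase is blocked and the TR-FRET signal falls; nearly all actives have a fitted effect of over 50% in size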
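CHO cells stably expressing M1 receptor (2000/well, cultured 16–30 h) treated 30 min at 37C with compound plus low lithium. Cytosolic IP1 by TR-FRET (665/620 ratio and 620 channel) after 10 min lysis; AC50 by Hill fit.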
PNC assembly inh: inhibitors of perinucleolar compartment assembly | activity change (PNC), negative = inhibition, % at 10 µM | PC3M PTB-GFP, PNC prevalence imaging, 16 h; hits give low values | hit rate 3.1% among 140,000;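 active means readout at or below -70, meaning at least 70% loss of cells showing the perinucleolar compartment, a nuclear body marking cancer cells; inconclusive means readout between -30 and a set limit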
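Compounds are pinned in duplicate onto adhered PC3M cells stably expressing GFP-tagged PTB and incubated 16 h at 37 C. Cells are then fixed, nuclei stained with Hoechst, and PNC-positive cells counted.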
Hits are given with their value; - = inactive; ? = inconclusive; . = no result given; [ ] = dose if it differs, or a comment. The list is not random: actives were taken first. Their share in the collection is about 3.4%. Unless noted, the call rests on the fitted dose curve; in most records, active means well fitted curve in the direction sought with a large enough effect; inconclusive means small, poorly fitted or top-dose-only effect, or another doubt; inactive means no such curve, though single readings can be large; an effect the other way counts as inactive or inconclusive.

SMILES	HttQ103 aggreg	IMPase inh	HTT ATP protect	NPSR antagonist	IMPase Li cell	PNC assembly inh
Cc1c([C@@H](C)C2NC[C@H](C)C[C@@H]2O)ccc2c1C[C@@H]1[C@H]2CC=C2C[C@@H](O)CC[C@@]21C (some centres not stated)	.	.	.	.	-	.
O=C(Oc1c(Br)cc(Br)c2cccnc12)N1CCCCC1	-	.	-	?	13µM	.
CCN(CC)C(=O)N[C@@H]1C=C2c3cccc4[nH]cc(c34)C[C@@H]2N(C)C1	.	.	-[1.9 µM]	.	.	.
c1ccc2c(c1)OCC(C1=NCCN1)O2 (configuration not stated)	-	.	16µM	-	-	-
NS(=O)(=O)c1ccc(N=Cc2c(O)n(C3CCCCC3)c(=O)n(C3CCCCC3)c2=O)cc1	?	-	-	10µM	-	-
CN1C(=O)NC(=O)/C(=C\C=C\c2ccccc2[N+](=O)[O-])C1=O	?	.	-	10µM	-	.
Cc1c(P(=S)(c2ccccc2)c2ccccc2)[n+]2ccccc2n1C	-	.	-	1.3µM	-	.
C[C@@H]1O[C@H](O[C@H]2C[C@@H](O)[C@]3(CO)[C@H]4[C@H](O)C[C@]5(C)[C@@H](C6=CC(=O)OC6)CC[C@@]5(O)[C@H]4CC[C@]3(O)C2)[C@@H](O)[C@H](O)[C@H]1O	.	.	-	.	.	.
Cc1ccc(N2C(=O)NC(=O)/C(=C\C=C\c3ccco3)C2=O)cc1C	-	.	-[0.074 µM]	13µM	-	-
CCn1c(O)c(C=Nc2ccc(S(N)(=O)=O)cc2)c(=O)n(CC)c1=S	?	.	.	-	-	?
CC1(C)C(=O)C=C[C@@]2(C)C1CC(O)[C@]1(C)C2CC[C@@]2(C)C(c3ccoc3)OC(=O)C3O[C@]312 (some centres not stated)	.	.	0.79µM	.	-	.
CN(C)c1ncc(/C=C2/C(=O)NC(=S)N(C3CCCCC3)C2=O)cn1	-	.	-	10µM	-	.
CSc1ncc(/C=C2/C(=O)NC(=O)N(C3CCCCC3)C2=O)cn1	-	-	-	?	-	?
[Cl][Pd][Cl].[S-]C1=C2N=CN[C-]2[NH+]=C[N-]1.[S-]c1ncnc2[nH]cnc12	.	.	.	.	-	.
CC(=O)O/C(=C1/C[C@H]2[C@@H]3CC=C4C[C@@H](OC(C)=O)CC[C@]4(C)[C@@H]3CC[C@]2(C)C1=O)C(F)(F)F	.	.	-[10 µM]	.	-	.
O=C(c1ccccc1)c1cn(CC(=O)N2CCCc3ccccc32)c2ccccc12	-	-	-[10 µM]	10µM	-	-
C=CCN1CC[C@]23c4c5ccc(O)c4O[C@@H]2/C(=N/NC(=O)c2ccccc2)CC[C@@]3(O)[C@H]1C5	.	-	-[1.9 µM]	.	.	.
c1ccc(CNc2c3c(nc4ccccc24)CCC3)cc1	4.5µM	.	-[10 µM]	-	.	.
COC(=O)C1CN(C#N)N(c2ccc(Cl)cc2)C12c1ccccc1-c1ccccc12 (configuration not stated)	?	-	-[10 µM]	7.9µM	-	?
CN1/C(=C\C=Nc2ccccc2)C(C)(C)c2ccccc21	-	-	-	?	.	-
CC(=O)O[C@H]1CC[C@H]2[C@@H]3CCC4=C[C@@H](C5SCCS5)[C@H](OC(C)=O)C[C@]4(C)[C@H]3CC[C@@]12C	.	.	-[10 µM]	.	-	.
CN1/C(=C\C=C\C2=[N+](C)c3ccc4ccccc4c3C2(C)C)C(C)(C)c2ccccc21	2.8µM	-	-	7.9µM	-	-
Cn1cc[n+](C)c1P(=S)(c1ccccc1)c1ccccc1	-	.	-	5µM	-	.
O=C(O)CCCC[C@@H]1SC[C@H]2NC(=O)N[C@@H]12	.	-	-[1.9 µM]	.	-	.
O=C(O)C[C@H]1OCC=C2CN3CC[C@]45c6ccccc6N[C@@H]4[C@H]1[C@H]2C[C@H]35	.	.	-[10 µM]	.	-	.
CN1C[C@@H](CS(=O)(=O)N(C)C)C[C@H]2c3cccc4c3c(cn4C)C[C@@H]21	.	-	-[1.9 µM]	.	.	.
COC(=O)C[C@](O)(CCCC(C)(C)O)C(=O)O[C@@H]1C(OC)=C[C@]23CCCN2CCc2cc4c(cc2[C@H]13)OCO4	0.16µM	-	-	.	-	.
C=C(c1ccccc1)P(=O)(O)O	-	.	.	-	-	-113
Cc1ccc(N2C(=O)NC(=O)/C(=C\C=C\c3ccco3)C2=O)cc1	-[9.22 µM]	.	-[10 µM]	?	.	.
